From PubChem BioAssay come the findings set out here.

For part of these data: Results with a measured potency or affinity are listed apart. Active and inactive are the calls of the source.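 Rule for the calls, unless noted: active = calcium signal ratio cut to more than 3 SD under the fully stimulated control mean yet still positive, in both repeats and the primary screen; inactive = the rest.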

Assay [1] relates to TRPC4 beta (transient receptor potential cation channel C4), mouse. Briefly: TRPC4 cation channel opening, retest – cell-based, Fluo4 calcium, HEK293 TRPC4beta/mu-opioid, duplicates, 10 µM, confirmation (AID 2426;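 active = fluorescence ratio normalized to control raised more than 50% in primary screen plus both repeat runs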;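 for activation: percent rise of integrated ratio over buffer wells lacking compound which define 0%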). The note with it: Fluo4 calcium fluorescence, at 10 µM; active compounds read high.
Assay [2] has as its system transient receptor potential cation channel C4 beta (TRPC4), mouse. Briefly: TRPC4 cation channel opening, second retest – cell-based, second round, Fluo4, HEK293 TRPC4beta/mu-opioid, 1 µM, confirmation (AID 2461;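 active = primary screen active and over 50% activation in each of two duplicate runs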;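 for activation: 0% = wells without test compound as baseline of integrated fluorescence ratio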). Conditions: Fluo4 calcium fluorescence, at 1 µM; active compounds read high.
Assay [3] deals with TRPC4 (transient receptor potential cation channel C4 beta), mouse. In words: potentiation of DAMGO EC20 TRPC4 response – cell-based, second round, Fluo-4, HEK293 TRPC4beta/mu-opioid, 1 µM, confirmation (AID 2554;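 active = primary screen hit whose fluorescence ratio, in both repeats, exceeds the weak agonist control mean by 3 SD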). Conditions: DAMGO EC20, Fluo-4 calcium flux, at 1 µM; active compounds read high. A general note: A change in cytosolic calcium serves as a functional read-out for many receptors and channels.

The subject of assay [4] is TRPC4 beta (transient receptor potential cation channel C4), mouse. In words: potentiation of DAMGO EC20 TRPC4 response – cell-based, Fluo-4, HEK293 TRPC4beta/mu-opioid, confirmation (AID 2555;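 active = primary screen hit whose calcium fluorescence ratio, in both repeats, exceeds the weak agonist control mean by 3 SD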). The note with it: DAMGO EC20, Fluo-4 calcium flux, at 10 µM; active compounds read high.
Assay [5] addresses Short transient receptor potential channel 4 (Mus musculus) (UniProt Q9QUQ5). Briefly: blockers of DAMGO-evoked TRPC4 calcium flux – cell-based, Fluo4, HEK293 TRPC4beta/mu-opioid, confirmation (AID 2636;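 active = calcium signal cut by more than 3 SD below the full-agonist control yet still positive, in both repeats and the earlier primary screen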). Conditions: at 10 µM; active compounds read high.
The target is the same in assay [6]. Briefly: blockers of DAMGO-evoked TRPC4 calcium flux – cell-based, second round, Fluo4, HEK293 TRPC4beta/mu-opioid, 1 µM, confirmation (AID 2637). Conditions: at 1 µM; active compounds read high.
The target is the same in assay [7]. Briefly: potentiation of DAMGO-evoked TRPC4 calcium signal – cell-based, HEK293 TRPC4/mu-opioid, Fluo-4 calcium, EC20 DAMGO, dose response (AID 434941;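 active = earlier screen potentiator hit that boosts the TRPC4 ion channel at some dose, with a dose response; inactive = no potentiation, no dose response, or not a prior hit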;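 note: calcium entry triggered by an EC20 dose of DAMGO at the co-expressed mu-opioid receptor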).
Assay [8] shares this target. Briefly: block of DAMGO-driven TRPC4 calcium entry – cell-based, HEK293 TRPC4/mu-opioid, Fluo-4 calcium, dose response (AID 434942;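 active = primary screen inhibitor hit that blocks the TRPC4 channel at some tested dose, yielding a dose curve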).
Assay [9] concerns the target Short transient receptor potential channel 6 (Mus musculus) (UniProt Q61143). In words: TRPC6 blockade by TRPC4 inhibitor hits – cell-based, HEK293, membrane potential dye, duplicate, selectivity assay for TRPC4 inhibitor project, confirmation (AID 434948;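 active = active in primary screen and both duplicates, each dropping signal beyond three positive-control SD with fluorescence still positive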). The note with it: HEK293 TRPC6, membrane potential dye fluorescence, at 10 µM, stimulated with maximal-effect acetylcholine; active compounds read high.

The target is the same in assay [10]. In words: TRPC6 opening by TRPC4 activator hits – cell-based, HEK293, membrane potential dye, duplicate, selectivity assay for TRPC4 activator project, confirmation (AID 434950;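 active = membrane potential signal rise above negative control mean plus 3 SD in both duplicates, also active in the earlier TRPC4 screen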;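 for activation: 0% = buffer only wells and 100% = acetylcholine maximal-effect wells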). The note with it: HEK293 TRPC6, membrane potential fluorescence, at 10 µM; activation: active compounds read high; outcome: activation.
Assay [11] has the same target. In words: positive modulators of mouse TRPC6 channel – HEK293 cells, membrane potential dye, duplicate, selectivity assay for TRPC4 potentiator project, confirmation (AID 434952;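 active = compound raising the membrane signal above positive-control mean plus 3 SD in both repeats, and a primary screen hit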). Conditions: HEK293 TRPC6, membrane potential dye fluorescence, at 10 µM, maximal acetylcholine added after compound; active compounds read high.
The target of assay [12] is Short transient receptor potential channel 4 (Mus musculus) (UniProt Q9QUQ5). Briefly: calcium flux activators in TRPC4/5HT1a cells, counter-screen for TRPC4 activator project, cell-based, second counter screen, HEK293 TRPC4/5HT1a, Fluo-4 (AID 434977;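 active = calcium signal rise above buffer-control mean plus 5 SD in both duplicates, and also a hit in the primary screen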;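 for activation: plate controls were assay buffer for no effect and maximal serotonin response for full effect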). The note with it: Fluo-4 calcium flux, at 10 µM; active compounds read high.
Sequence of Short transient receptor potential channel 4 (Mus musculus) (Q9QUQ5 whole entry, looked up): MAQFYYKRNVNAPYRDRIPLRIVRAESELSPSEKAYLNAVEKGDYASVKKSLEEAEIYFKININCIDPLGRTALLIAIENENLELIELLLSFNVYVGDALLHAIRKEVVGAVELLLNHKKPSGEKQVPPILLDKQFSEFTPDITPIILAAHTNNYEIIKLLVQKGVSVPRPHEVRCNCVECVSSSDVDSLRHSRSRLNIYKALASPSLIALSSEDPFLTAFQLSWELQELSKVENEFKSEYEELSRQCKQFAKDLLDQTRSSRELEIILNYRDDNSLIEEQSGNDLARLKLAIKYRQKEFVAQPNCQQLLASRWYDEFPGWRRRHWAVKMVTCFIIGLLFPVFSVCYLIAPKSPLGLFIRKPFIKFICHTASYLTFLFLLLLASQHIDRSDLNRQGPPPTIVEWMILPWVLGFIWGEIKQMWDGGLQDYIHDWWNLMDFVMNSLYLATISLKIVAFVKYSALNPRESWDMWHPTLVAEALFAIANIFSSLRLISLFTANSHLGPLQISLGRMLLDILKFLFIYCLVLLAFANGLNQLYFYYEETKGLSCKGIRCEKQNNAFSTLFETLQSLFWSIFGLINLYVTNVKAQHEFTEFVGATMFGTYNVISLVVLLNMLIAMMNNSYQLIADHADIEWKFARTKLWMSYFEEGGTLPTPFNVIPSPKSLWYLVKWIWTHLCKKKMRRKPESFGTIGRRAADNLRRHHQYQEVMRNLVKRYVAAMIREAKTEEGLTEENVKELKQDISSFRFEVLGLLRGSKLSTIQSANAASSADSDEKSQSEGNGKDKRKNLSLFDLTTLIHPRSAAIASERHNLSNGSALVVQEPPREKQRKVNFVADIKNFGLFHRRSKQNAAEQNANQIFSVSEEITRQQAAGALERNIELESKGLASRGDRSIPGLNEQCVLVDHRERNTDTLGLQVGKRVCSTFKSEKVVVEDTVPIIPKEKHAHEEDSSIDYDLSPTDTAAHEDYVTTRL
A short description of assay [13]: serotonin-gated TRPC4 signal block – cell-based, second counter screen, HEK293 TRPC4/5HT1a, Fluo-4, counter-screen for TRPC4 inhibitor project, confirmation (AID 434978;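 active = primary screen active whose calcium signal fell more than 3 SD beyond the full-serotonin control mean in both duplicate plates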;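 note: serotonin given first at submaximal then at maximal dose after compound preincubation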). The note with it: Fluo-4 calcium flux, at 10 µM, serotonin added to trigger calcium flux; active compounds read high.
Assay [14] deals with TRPC4 (mouse), co-expressed with 5HT1a in HEK293. Briefly: enhancement of serotonin-evoked TRPC4 response – cell-based, second counter screen, HEK293 TRPC4/5HT1a, Fluo-4, counter-screen for TRPC4 potentiator project, confirmation (AID 434979;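 active = signal rise over 3 SD above mean of control wells given weak agonist, in both repeats and first screen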). The note with it: Fluo-4 calcium flux, at 10 µM, serotonin added at its EC20 dose; active compounds read high. Background: The purpose of a counterscreen is to sort out artefacts and off-target activity.

Assay [15] in a line: nonspecific calcium rise without TRPC4 – cell-based, HEK293 mu-opioid receptor line, counter-screen for TRPC4 activator project, confirmation (AID 449723;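 active = hit in primary screen, with calcium signal over 5 SD above buffer well mean in both duplicates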;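 note: counter screen cells carry the mu-opioid receptor alone and lack TRPC4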). The note with it: HEK293 mu-opioid cells, Fluo-4 calcium fluorescence, at 10 µM; active compounds read high.
Assay [16] is described as follows: nonspecific potentiation of DAMGO calcium response – cell-based, HEK293 mu-opioid receptor line, counter-screen for TRPC4 allosteric potentiator project, confirmation (AID 449724;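 active = calcium signal rise more than 3 SD above the low-dose agonist control mean, in both duplicate plates and the primary screen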;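 note: HEK293 cells carrying mu-opioid receptor only with no TRPC4 channel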). Conditions: HEK293 mu-opioid receptor cells, Fluo-4 calcium flux, at 10 µM, compound added before EC20 DAMGO stimulus; active compounds read high.

Sequence of Short transient receptor potential channel 6 (Mus musculus) (Q61143 whole entry, looked up): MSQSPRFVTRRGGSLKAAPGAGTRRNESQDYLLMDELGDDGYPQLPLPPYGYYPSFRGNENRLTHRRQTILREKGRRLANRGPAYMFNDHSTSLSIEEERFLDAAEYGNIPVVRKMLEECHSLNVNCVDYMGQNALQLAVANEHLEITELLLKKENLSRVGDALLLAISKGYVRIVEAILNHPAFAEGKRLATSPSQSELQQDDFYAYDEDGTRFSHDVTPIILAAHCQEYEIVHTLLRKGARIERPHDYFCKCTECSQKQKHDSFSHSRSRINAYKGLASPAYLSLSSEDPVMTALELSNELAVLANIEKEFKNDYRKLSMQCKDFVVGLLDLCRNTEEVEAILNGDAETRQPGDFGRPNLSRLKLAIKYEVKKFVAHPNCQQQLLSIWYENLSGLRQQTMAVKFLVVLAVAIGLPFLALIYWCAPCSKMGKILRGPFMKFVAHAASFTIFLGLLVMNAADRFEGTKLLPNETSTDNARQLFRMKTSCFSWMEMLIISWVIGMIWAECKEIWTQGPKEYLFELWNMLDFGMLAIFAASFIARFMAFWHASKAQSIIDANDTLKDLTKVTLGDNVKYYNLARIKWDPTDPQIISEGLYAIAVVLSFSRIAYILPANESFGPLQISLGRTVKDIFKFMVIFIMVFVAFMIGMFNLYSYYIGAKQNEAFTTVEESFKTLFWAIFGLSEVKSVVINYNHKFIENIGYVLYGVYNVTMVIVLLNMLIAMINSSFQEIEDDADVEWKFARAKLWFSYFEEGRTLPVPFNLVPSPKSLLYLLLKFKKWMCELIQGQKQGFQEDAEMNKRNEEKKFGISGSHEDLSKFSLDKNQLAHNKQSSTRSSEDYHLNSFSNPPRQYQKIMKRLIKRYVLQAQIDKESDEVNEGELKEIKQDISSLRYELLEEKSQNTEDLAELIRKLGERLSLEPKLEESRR

On to `CCCN(CCC)CCNC(=S)Nc1ccc2nc3n(c(=O)c2c1)CCCCC3`, for which the outcome in [1], in assay [2], in assay [3], in assay [4], in assay [5] and in assay [6] was inactive. Also, the outcome in assay [7], in assay [8], in [9], in [11], in [13] and in assay [14] was inactive. Also, the outcome in [15] and in [16] was inactive. The activation is 47% (active) in assay [10] and 7.78% (active) in [12].

For the molecule `Cc1cc(OCCCCn2ccnc2)cc(C)c1Cl`, the activation in [1] is 102% (active); in assay [10], 50% (active); in [12], 20.1% (active). Further, the result in assay [2], in assay [3], in assay [4], in [5], in [6] and in assay [7] was inactive. Moreover, the result in assay [8], in assay [9], in [11], in assay [13], in assay [14] and in assay [15] was inactive. The outcome in assay [16] was inactive.

In the case of `CCCN(CCC)CCCNC(=O)C1CCN(S(=O)(=O)c2cccc3nsnc23)CC1`, the activation was 145% (active) in assay [1], 95% (active) in [2] and 54.7% (active) in assay [12]. Further, the result in assay [3], in assay [4], in assay [5], in assay [6], in [7] and in assay [8] was inactive. Also, the molecule was classed as inactive in assay [9], in assay [10], in assay [11], in assay [13], in [14] and in assay [15]. The result in assay [16] was inactive.

On to `Cc1cc(Br)ccc1OCCn1ccnc1`, for which the outcome in assay [1], in assay [2], in assay [3], in assay [4], in assay [5] and in [6] was inactive. In addition, the outcome in assay [7], in assay [8], in assay [9], in assay [11], in assay [13] and in [14] was inactive. Also, the outcome in assay [15] and in assay [16] was inactive. The activation in assay [10] was 37.5% (active); in [12], 11.7% (active).

In the case of `CN(C)CCCN(C(=O)c1ccc(S(=O)(=O)N2CCCCCC2)cc1)c1nc2ccc(F)cc2s1`, the results for the activation in assay [1], in assay [12] and in assay [15] were 278% (active), 44.3% (active) and 27.1% (active), respectively. The outcome in assay [2], in assay [3], in [4], in assay [5], in [6] and in [7] was inactive. The result in assay [8], in assay [9], in assay [10], in assay [11], in assay [13] and in [14] was inactive. In addition, in assay [16], the outcome was inactive.

Consider `CCCC(=O)N1CCc2cc(-c3nc(N)sc3C)ccc21`, for which the activation in assay [1] was 62% (active). Moreover, the outcome in [2], in assay [3], in assay [4], in assay [5], in [6] and in [7] was inactive. The outcome in [8], in assay [9], in assay [10], in assay [11], in assay [12] and in assay [13] was inactive. The result in [14], in [15] and in [16] was inactive.

In the case of `Cc1ccc(C2N(c3ccc(Cl)c(Cl)c3)C(=O)C3CCCN32)o1` (stereo not given), the values for the activation in [1] and in [12] were 53% (active) and 13.8% (active), respectively. Further, the result in [2], in assay [5], in assay [6], in assay [7], in assay [8] and in assay [9] was inactive. For the same molecule, the molecule was classed as inactive in [10], in assay [11], in assay [13], in assay [15] and in assay [16]. Also, the potentiation in assay [3] is 9% (active); in assay [4], 22% (active); in [14] it was 20% (active).

For the molecule `O=C(O)c1ccc(-c2ccc(/C=c3/sc4nc5ccccc5n4c3=O)o2)cc1Cl`, the outcome in [1], in assay [2], in assay [3], in assay [5], in [6] and in assay [7] was inactive. The outcome in assay [8], in assay [9], in [13], in [14] and in [16] was inactive. Further, the potentiation in assay [4] was 10% (active). The activation is 218% (active) in assay [10], 46.3% (active) in assay [12] and 40.9% (active) in assay [15]. Also, the potentiation, percent of control in assay [11] was 166% (active).

With `Cc1ccc(Cl)cc1NC(=O)CNCC(c1ccccc1)N(C)C` (stereo not given), the outcome in [1], in assay [2], in assay [3], in [4], in [5] and in [6] was inactive. The outcome in assay [7], in [8], in [9], in assay [11], in assay [12] and in assay [13] was inactive. Besides, the outcome in assay [14], in assay [15] and in assay [16] was inactive. Also, in assay [10], the activation is 47.5% (active).

Turning to `Cc1cc(C)c(C)c(OCCCN(C)C)c1`, the activation is 152% (active) in assay [1], 95% (active) in assay [2], 67.5% (active) in assay [10] and 47.6% (active) in assay [12]. Besides, the result in assay [3], in [4], in [5], in assay [6], in assay [7] and in [8] was inactive. Further, the call in assay [9], in assay [11], in assay [13], in assay [15] and in assay [16] was inactive. In addition, the potentiation in assay [14] was 15.7% (active).

As to `Cc1cccc2cc(C(c3nnnn3Cc3ccccc3)N3CCN(C)CC3)c(=O)[nH]c12` (stereo not given), the activation is 118% (active) in [1] and 29% (active) in [10]. Moreover, the result in assay [2], in assay [3], in assay [4], in [5], in [6] and in assay [7] was inactive. Also, the result in assay [8], in [9], in assay [11], in assay [12], in [13] and in assay [14] was inactive. For the same molecule, the result in assay [15] and in [16] was inactive.

Take `CC(=O)Nc1ccc(CN2CCCC(C(=O)c3ccc(C(F)(F)F)cc3)C2)cc1` (stereo not given): the activation is 358% (active) in [1], 86% (active) in [2], 37.5% (active) in [10] and 40.5% (active) in [12]. The outcome in assay [3], in [4], in assay [5], in assay [6], in assay [7] and in assay [8] was inactive. For the same molecule, the outcome in assay [9], in [11], in [13], in assay [14], in [15] and in [16] was inactive.

Turning to `COc1ccccc1CCC(=O)Nc1cc(S(=O)(=O)N2CCCCC2)ccc1N1CCN(C)CC1`, the activation is 153% (active) in [1], 67% (active) in assay [2] and 32.8% (active) in assay [12]. In addition, the outcome in assay [3], in assay [4], in [5], in [6], in assay [7] and in assay [8] was inactive. In addition, the molecule was called inactive in assay [9], in assay [10], in [11], in [13], in assay [14] and in [15]. For the same molecule, the result in assay [16] was inactive.

In the case of `Cc1ccc(Sc2cc(C(=O)NCCN(C)C)c3ccccc3n2)cc1`, the activation in assay [1] is 91% (active); in assay [12] it was 24.6% (active). Also, the result in assay [2], in assay [3], in assay [4], in assay [5], in assay [6] and in assay [7] was inactive. The outcome in [8], in [9], in [10], in assay [11], in [13] and in [14] was inactive. The outcome in assay [15] and in [16] was inactive.

With `CN(C)CCCN(C(=O)c1ccc(C(=O)c2ccccc2)cc1)c1nc2ccc(F)cc2s1`, the activation in assay [1] is 83% (active). For the same molecule, the result in assay [2], in assay [3], in assay [4], in assay [5], in assay [6] and in [7] was inactive. Besides, the result in assay [8], in assay [9], in assay [10], in assay [11], in [12] and in [13] was inactive. The outcome in assay [14], in assay [15] and in assay [16] was inactive.
